The campaign covered roughly 400,000 compounds. About 2,100 (0.53%) were called active. Not shown: some 14% with an inconclusive outcome. No rule for the calls is given here. Many of the other results were omitted from the sample, so actives are more common in it than they were.
Biological target: Ataxin-2 (Homo sapiens) (UniProt Q99700)
Assay: qHTS for Inhibitors of ATXN expression.
Type: functional

Chain of Ataxin-2 (Homo sapiens) (Q99700 whole entry): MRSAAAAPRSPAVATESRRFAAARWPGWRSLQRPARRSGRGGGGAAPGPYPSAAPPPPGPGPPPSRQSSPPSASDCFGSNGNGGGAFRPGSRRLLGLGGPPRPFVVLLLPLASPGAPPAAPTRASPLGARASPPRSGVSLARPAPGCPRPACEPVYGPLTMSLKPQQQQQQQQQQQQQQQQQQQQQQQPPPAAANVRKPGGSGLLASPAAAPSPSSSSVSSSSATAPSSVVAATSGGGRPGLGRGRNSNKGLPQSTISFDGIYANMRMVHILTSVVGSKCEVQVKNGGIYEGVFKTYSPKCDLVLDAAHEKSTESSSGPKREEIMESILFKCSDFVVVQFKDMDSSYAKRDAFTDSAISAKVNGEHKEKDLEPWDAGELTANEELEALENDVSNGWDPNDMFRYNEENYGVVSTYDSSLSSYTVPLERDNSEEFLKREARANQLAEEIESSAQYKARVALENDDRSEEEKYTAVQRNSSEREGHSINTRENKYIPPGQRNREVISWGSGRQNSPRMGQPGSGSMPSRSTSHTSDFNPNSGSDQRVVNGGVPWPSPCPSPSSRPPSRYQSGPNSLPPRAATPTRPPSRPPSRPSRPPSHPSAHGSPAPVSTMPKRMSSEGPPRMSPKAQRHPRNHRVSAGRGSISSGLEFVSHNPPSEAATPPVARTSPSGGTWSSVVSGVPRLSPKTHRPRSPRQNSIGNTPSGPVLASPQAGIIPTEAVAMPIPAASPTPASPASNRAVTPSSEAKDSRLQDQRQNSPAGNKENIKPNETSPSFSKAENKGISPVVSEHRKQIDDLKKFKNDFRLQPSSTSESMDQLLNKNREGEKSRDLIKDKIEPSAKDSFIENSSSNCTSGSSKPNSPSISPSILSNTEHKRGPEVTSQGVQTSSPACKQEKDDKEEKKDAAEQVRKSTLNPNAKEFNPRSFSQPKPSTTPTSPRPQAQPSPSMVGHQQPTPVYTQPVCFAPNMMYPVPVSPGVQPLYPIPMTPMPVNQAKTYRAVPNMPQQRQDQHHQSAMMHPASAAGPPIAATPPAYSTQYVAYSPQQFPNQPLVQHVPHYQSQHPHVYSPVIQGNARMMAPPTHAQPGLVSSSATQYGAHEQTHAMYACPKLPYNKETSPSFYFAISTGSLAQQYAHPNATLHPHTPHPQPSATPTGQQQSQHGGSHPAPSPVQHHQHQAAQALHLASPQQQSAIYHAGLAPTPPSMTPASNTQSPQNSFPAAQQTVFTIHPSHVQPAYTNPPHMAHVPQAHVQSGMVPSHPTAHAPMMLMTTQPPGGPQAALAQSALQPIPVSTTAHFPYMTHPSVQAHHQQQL

SMILES	Potency
CNc1cc(C)c(C#N)c2nc3ccccc3n12	inactive
CC(=O)N1CCC(c2c[nH]c3ccccc23)CC1	inactive
Cn1c(C(=O)NCC2CCCO2)cc2c(=O)n3ccccc3nc21 (stereo unspecified)	inactive
Cc1ccc(C)c(Nc2nc3nonc3nc2Nc2cccc(C)c2C)c1	10 µM (active)
O=C(Oc1ccc(C(=S)N2CCOCC2)cc1)c1cccc(Cl)c1	inactive
Cc1ccc(C2=CC(c3ccccc3)n3ncnc3N2)cc1 (stereo unspecified)	inactive
Cc1ccc2nc(Cl)c(C#N)cc2c1	inactive
COc1cccc(Nc2nc(C(N)Cc3ccc(C(F)(F)F)cc3)cs2)n1 (stereo unspecified)	31.6 µM (active)
Clc1ccc(/C=N/N2CCN(Cc3ccccc3)CC2)cc1	inactive
Cc1cc(NC(C)C)n2c(nc3ccccc32)c1C#N	inactive
COc1ccc(NS(=O)(=O)c2cc3c(cc2C)N(C)CCO3)c(OC)c1	inactive
CCN1CCCC1CNC(=O)c1ccc2c(c1)NC(=O)/C(=C\c1ccc(OC)c(OC)c1)S2 (stereo unspecified)	31.6 µM (active)
C=CCN(CC=C)CCOc1cccc(Oc2ccccc2)c1	inactive
CN1c2ccccc2C(C)(C)C12C=Nc1c(cc(N3CCOCC3)c3ccccc13)O2 (stereo unspecified)	inactive
NC(=O)c1ccc(NC(=O)CNC(c2ccccc2)c2ccccc2)cc1	inactive
CC(C)CC1C(=O)N(Cc2cn(CCC3OCCO3)nn2)CCS(=O)(=O)N1Cc1ccc(-c2ccc(F)cc2)cc1 (stereo unspecified)	35.5 µM (active)
Cc1c(O)ccc2c(CC(=O)N[C@@H](Cc3ccc(O)cc3)C(=O)O)cc(=O)oc12	inactive
CSCC(=O)Nc1cc(C)on1	inactive
Cc1cc(C)c2c(N)c3ccccc3nc2n1	inactive
Cc1ccc(C(=O)c2c(C)oc3c2C(=O)C(=O)c2ccccc2-3)cc1	39.8 µM (active)
CCOC(=O)C1=C(C)OC(N)=C(C#N)C1c1cccs1 (stereo unspecified)	inactive
O=C(/C=C/c1ccc(N2CCC(c3ccccc3)=N2)cc1)c1ccccc1	inactive
COc1ccc(C(=O)NNC(=O)c2ccc3ccccc3n2)cc1	17.8 µM (active)
COc1cc(C2CC(c3c(C)cc(C)nc3O)=NN2c2ccccc2F)cc(OC)c1OC (stereo unspecified)	inactive
Cc1ccc2c(N)c(C(=O)c3ccccc3)sc2n1	inactive
O=C(CSc1nc(O)c2ccccc2n1)Nc1ccc(N2CCOCC2)c(Cl)c1	inactive

SMILES	Potency
O=C(Nc1ccccc1)Nc1ccc2ncoc2c1	inactive
Nc1cc(C(F)(F)F)cc([N+](=O)[O-])c1N	inactive
COC(=O)c1[nH]c2ccc(Br)cc2c1NC(=O)C(C)N1CCN(C2CCCCC2)CC1 (stereo unspecified)	39.8 µM (active)
CC(C)n1c(=N)c(C(=O)NCc2cccnc2)cc2c(=O)n3ccccc3nc21	inactive
CCOC(=O)CC1(C)c2nc(NC(C)=O)sc2Cc2sc(NC(C)=O)nc21	inactive
CNC(=O)NC(=O)C(C)OC(=O)c1c2c(nc3ccccc13)/C(=C/c1cccs1)CC2 (stereo unspecified)	inactive
CCOC(=O)C1=C(O)c2ccccc2C(=O)/C1=C\c1ccc(C)cc1	39.8 µM (active)
Cc1ccc(NC2=C(C(=O)Nc3c(C)cc(C)cc3C)C(=N)C(C(=O)Nc3ccc(OC(F)(F)F)cc3)S2)cc1 (stereo unspecified)	18.9 µM (active)
COc1ccccc1-c1ccc(/C=C2\C=CC(=O)O2)o1	inactive
N#Cc1ccc(C(=O)OCC(=O)Nc2cccnc2Cl)cc1	inactive
Cc1nn(Cc2ccc(Cl)cc2Cl)c(C)c1NC(=O)CCl	25.1 µM (active)
Oc1ccc(CN2CCc3ccccc3C2)c2cccnc12	7.94 µM (active)
CC(C)=CC(=O)Nc1cccc(S(=O)(=O)NC2=NCCCCC2)c1	inactive
CN(C)CCNc1nc2sc3c(c2c(=O)n1CCc1ccccc1)CCCCC3	22.4 µM (active)
Cc1cc(NCCO)c2cc(O)ccc2n1	inactive
COCCCNC(=O)CN1C(=O)c2cccc3cccc1c23	inactive
O=C(O)c1ccc(/C=C/c2nc(O)c3c4c(sc3n2)CCC4)cc1	inactive
CSCCC(NC(=O)COc1ccccc1)C(=O)N(C)Cc1ccc(Cl)cc1Cl (stereo unspecified)	inactive
COc1ccc(/C=N/NC(=O)c2cccc(C(F)(F)F)c2)cc1	inactive
Nc1nc2ccccc2cc1S(=O)(=O)c1ccccc1	inactive
O=c1oc2c(O)cccc2cc1-c1nc2ccccc2[nH]1	inactive
Cc1ccc(C)c(NC(=O)CCNS(=O)(=O)c2ccc3nc(O)oc3c2)c1	inactive
CCOC(=O)c1sc(NC(=O)c2ccoc2C)c(C(N)=O)c1C	inactive
O=C(CNCCC1=CCCCC1)Nc1ccc(N2CCCCCC2)cc1	25.1 µM (active)
O=[N+]([O-])c1ccc(CSc2ncnc3ccccc23)cc1	inactive
O=C(c1ccco1)N1CCN(Cc2cc(=O)oc3cc(O)ccc23)CC1	inactive

SMILES	Potency
O=CN/C=C/c1cc(O)ccc1O	35.5 µM (active)
CCCCN1C(=O)c2ccc(C(=O)NC3(C)CCS(=O)(=O)C3)cc2C1=O (stereo unspecified)	inactive
CC(=O)C(=Cc1ccc(-c2ccccc2)cc1)C(=O)c1ccccc1	28.2 µM (active)
O=C(/C=C/c1ccc(Cl)c([N+](=O)[O-])c1)c1ccc(O)cc1	28.2 µM (active)
COCCNC(=O)c1c(N)n(CCCn2ccnc2)c2nc3ccccc3nc12	inactive
O=C(N/N=C/c1ccc(N2CCOCC2)cc1)c1ccccc1NS(=O)(=O)c1cccs1	inactive
O=C(/C=C/c1cn(CC(O)CN2CCCCC2)c2ccccc12)c1ccccc1 (stereo unspecified)	inactive
Cc1ncc(CO)c(/C=N/NC(=O)c2ccccc2Br)c1O	inactive
Cc1cccc(NC(=O)CSc2nc3ccc(NC(=O)c4ccco4)cc3s2)c1	39.8 µM (active)
COc1ccc(OCc2nc3ccccc3n2C(C)C)cc1	inactive
Cc1cc(NN)nc(NS(=O)(=O)c2ccc(Cl)cc2)n1	inactive
O=C1c2ccc(Cl)cc2S(=O)(=O)c2cccc(C(=O)N3CCC(Cc4ccccc4)CC3)c21	31.6 µM (active)
O=C(Nc1ccc(F)cc1)c1cccnc1NCCc1ccccc1	inactive
CC(C)(C)c1ccc(C2=CC(c3ccccc3F)n3ncnc3N2)cc1 (stereo unspecified)	inactive
Brc1ccc(OCc2nnnn2-c2ccccc2)cc1	inactive
Cc1cccc(N=C(S)N2CCC(C(N)=O)(N3CCCCC3)CC2)c1C	inactive
c1ccc(N/N=C(\Cc2ncc[nH]2)c2ccccc2)cc1	inactive
COCCN(CCOC)Cc1c(O)ccc2c1O/C(=C\c1ccco1)C2=O	inactive
O=S(=O)(c1ccc(SCCOc2ccccc2)nc1)N1CCCC1	inactive
COc1ccc(/C=C/C(=O)Nc2ccc(S(=O)(=O)N3CCOCC3)cc2)c(OC)c1	inactive
CCc1cc2c(-c3ccccc3)cc(=O)oc2cc1OC(=O)c1cccs1	inactive
Cc1cc(C2(c3ccc(O)c(C)c3)C(=O)N(C)c3ccc(Br)cc32)ccc1O	44.7 µM (active)
CCOC(=O)N1CCN(Cc2nc3ccc([N+](=O)[O-])cc3c(=O)n2-c2cccc(OC)c2)CC1	inactive
Cc1ccc2nc(Cl)c(CNCc3ccccc3)cc2c1	inactive
CC(NCC(O)COC1CCC(C(C)(C)C)CC1)c1ccccc1 (stereo unspecified)	35.5 µM (active)
CCN(CC)CCNC(=O)c1[nH]c2ccccc2c1Sc1ccc(Cl)cc1	28.2 µM (active)

SMILES	Potency
CCOc1ccc2nc(NCCCNS(=O)(=O)c3ccccc3)c(C#N)cc2c1	inactive
O=C(NCC(=O)N1CCC2(CC1)NCCc1[nH]cnc12)c1cccc(Cl)c1	inactive
CN1C[C@@H]2[C@@H]3C(=O)N(Cc4ccccc4)C(=O)[C@@H]3[C@](Cc3ccccc3)(C1=O)N2C(=O)c1ccc(C(C)(C)C)cc1	15.8 µM (active)
O=C(COc1ccc2ccc(=O)oc2c1)OCc1ccccc1	inactive
COc1ccc(C2CC(c3ccccc3)=NN2c2ccc(Cl)c(C(=O)O)c2)cc1 (stereo unspecified)	inactive
COc1cc(C2NC(=O)NC(c3ccccc3)=C2C(C)=O)cc([N+](=O)[O-])c1O (stereo unspecified)	inactive
COc1cccc(OC)c1-c1nn2c(-c3cc(-c4ccccc4)[nH]n3)nnc2s1	31.6 µM (active)
O=C(N/N=C/c1c(O)ccc2ccccc12)c1ccc(Br)o1	inactive
CCOC(=O)C1=C(C)N=c2s/c(=C/c3ccc(OCC(=O)O)c(OC)c3)c(=O)n2C1c1ccc(Cl)cc1 (stereo unspecified)	inactive
CCOC(=O)C1=C(COc2ccccc2)NC(=O)NC1c1ccc2ccccc2c1 (stereo unspecified)	35.5 µM (active)
CC1=C/C(=N\OS(=O)(=O)c2ccccc2)C=CC1=O	31.6 µM (active)
COc1ccc(OC)c(/C=C/C(=O)N(C)CC(=O)Nc2cc(C)ccc2C)c1	inactive
CCN(CC(=O)Nc1ccccc1OC)C(=O)c1ccccc1Sc1ccccc1C#N	inactive
Cc1ccc(S(=O)(=O)NCCCCCC(=O)NCCc2ccccc2)cc1	inactive
Nc1c(C(=O)Nc2ccc(S(=O)(=O)N3CCCC3)cc2)sc2nc3ccc(OC(F)(F)F)cc3cc12	4.47 µM (active)
CN(C)Cc1c(O)ccc2cc(-c3nc4ccccc4n3C)c(=O)oc12	inactive
CCC(=O)NC1=C(Cl)C(=O)C(NC(=O)CC)=C(Cl)C1=O	5.01 µM (active)
COc1ccc2oc3cc(NCCN(C)C)ccc3c(=O)c2c1	inactive
Cc1cc2oc(=O)cc(CN3CCOCC3)c2cc1Cl	inactive
COc1ccc(N2C(=O)/C(=C\NNS(=O)(=O)c3ccc(C)cc3)c3ccccc3C2=O)cc1OC	inactive
Cc1ccccc1Nc1c(-c2ccc(N3CCOCC3)cc2)nc2cccc(C)n12	22.4 µM (active)
Cc1c(Cl)cccc1N(CC(=O)NC(C)c1ccccc1)S(C)(=O)=O (stereo unspecified)	inactive
CN1C(=O)c2cccc3c(N)ccc(c23)C1=O	inactive

— ChEMBL document CHEMBL1201862, “PubChem BioAssay data set” (2004)
